Screening data as filed in PubChem.
Tau fluor counter – counter-screen for tau fibril formation inhibitors; 280,000 tested, 0.93% active; Potency, µM (titrated, usually from 57.7 µM); tau K18 P301L Alexa594 fluorescence, heparin fibrillization; active = well fitted curve in the direction sought with a large enough effect; inconclusive = small, poorly fitted or top-dose-only effect, or another doubt; inactive = no such curve, though single readings can be large; an effect the other way counts as inactive or inconclusive; also: nearly all actives have a fitted effect of over 55% in size
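Human K18 P301L tau (15 uM unlabeled plus 0.24 uM Alexa 594-labeled, final) in 100 mM sodium acetate pH 7 was mixed with compound and 20 uM heparin and incubated 6 hr at 37 C.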
Tau ThT inhib – blocks human tau fibril formation measured by thioflavin T. recombinant tau K18 P301L (four-repeat tau fragment), heparin-induced fibrillization, ThT fluorescence. Potency, µM (highest dose often 57.4 µM), hits mostly inhibitors. 270,000 tested, 2.1% active. AID 1460; active = well fitted curve in the direction sought with a large enough effect; inconclusive = small, poorly fitted or top-dose-only effect, or another doubt; inactive = no such curve, though single readings can be large; an effect the other way counts as inactive or inconclusive; also: nearly all actives have a fitted effect of over 55% in size
Target sequence (P10636 561-689 P618L limits assumed): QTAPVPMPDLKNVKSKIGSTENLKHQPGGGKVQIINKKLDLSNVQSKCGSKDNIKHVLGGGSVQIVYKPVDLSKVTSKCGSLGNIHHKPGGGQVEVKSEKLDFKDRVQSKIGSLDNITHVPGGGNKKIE
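Recombinant human tau K18 fragment […] carrying P301L, 15 uM unlabeled plus 0.24 uM Alexa 594-labeled, was fibrillized with 20 uM heparin in 100 mM sodium acetate pH 7 for 6 hr at 37 C; 30 uM ThT fluorescence read after 1 hr.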
HPGD inh – inhibitors of human 15-hydroxyprostaglandin dehydrogenase (HPGD); purified HPGD, NADH fluorescence kinetic, PGE2 substrate; Potency, µM, most hits filed as inhibitors; 150,000 tested, 4.3% active; AID 894
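NADH formation kinetics: reaction with 30 uM PGE2 and 1 mM NAD+ (final), 20 nM enzyme, Tris-HCl pH 8 with Tween 20, after 15 min compound preincubation at room temperature. Fluorescence change, last versus first of five reads.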
KDM4E inh – blocks human JMJD2E demethylase activity; B2RXH2; JMJD2E catalytic domain, FDH-coupled NADH fluorescence (FDH is formaldehyde dehydrogenase); Potency, µM (series often up to 57.1 µM), hits mostly inhibitors; 230,000 tested, 1.6% active; AID 2147; also: nearly all actives have a fitted effect of over 50% in size
Target sequence (B2RXH2 1-337 limits assumed): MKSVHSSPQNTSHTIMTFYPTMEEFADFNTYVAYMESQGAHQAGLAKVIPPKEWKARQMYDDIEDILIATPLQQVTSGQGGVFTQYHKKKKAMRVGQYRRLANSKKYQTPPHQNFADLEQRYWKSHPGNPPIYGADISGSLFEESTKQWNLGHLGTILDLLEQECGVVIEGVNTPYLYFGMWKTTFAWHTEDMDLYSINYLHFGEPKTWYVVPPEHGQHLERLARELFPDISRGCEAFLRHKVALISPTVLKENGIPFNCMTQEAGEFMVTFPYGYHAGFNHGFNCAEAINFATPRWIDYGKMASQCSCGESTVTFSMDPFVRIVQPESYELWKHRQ
ALDH1A1 block – inhibitors of human aldehyde dehydrogenase 1A1. P00352. Purified ALDH1A1, NADH fluorescence, propionaldehyde substrate. Potency, µM (doses to about 75.3 µM), actives largely listed as inhibitors. 220,000 tested, 7.3% active
Tau FP inhib – inhibitors of human tau fibril formation; AID 1468; P10636; K18 P301L tau heparin fibrillization, Alexa594 FP, 6 h; 280,000 tested, 0.39% active; Potency, µM (top dose mostly 57.7 µM), actives largely listed as inhibitors; active = well fitted curve in the direction sought with a large enough effect; inconclusive = small, poorly fitted or top-dose-only effect, or another doubt; inactive = no such curve, though single readings can be large; an effect the other way counts as inactive or inconclusive; also: nearly all actives have a fitted effect of over 55% in size
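Read-out: fluorescence polarization of Alexa 594-labeled tau (0.24 uM), 555 nm excitation, 632 nm emission. Mixtures held 15 uM unlabeled K18 P301L, compound and 20 uM heparin, pH 7 acetate buffer, incubated 6 hr at 37 C.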
Large screens that a line does not name were inactive; ! = not active in a repeat; [ ] = dose if it differs, or a comment. Only some compounds are listed: those with a hit (about 9.9% of all), similar ones and a draw of the others. Unless noted, calls follow the shape of the dose curve; as a rule, active = well fitted inhibition curve with a large enough effect (not every such curve was filed as active); inconclusive = small, poorly fitted or top-dose-only effect, or another doubt; inactive = no such curve, though single readings can be large or run the other way.

CN1C(=O)N(C)C(=O)C2(Cc3cc(N)ccc3N3CCN(c4ccccc4F)CC32)C1=O (configuration not stated)	Tau fluor counter inconclusive, Tau ThT inhib inconclusive, KDM4E inh inconclusive, ALDH1A1 block inconclusive, Tau FP inhib inconclusive
C=C(C)CCl	none (no result: Tau fluor counter, Tau ThT inhib, KDM4E inh, Tau FP inhib)
O=C1NC(=O)C(=Cc2ccc(Sc3ccccc3)o2)C(=O)N1	Tau ThT inhib inconclusive, KDM4E inh inconclusive (no result: HPGD inh, ALDH1A1 block)
C=C(C)c1ccccc1	none (no result: Tau fluor counter, Tau ThT inhib, KDM4E inh, Tau FP inhib)
CN1CCN2c3ccc(N)cc3CC3(C(=O)NC(=O)NC3=O)C2C1 (configuration not stated)	KDM4E inh 3.98µM (no result: Tau ThT inhib, HPGD inh, ALDH1A1 block)
COC(=O)COc1cc(Cl)c(Cl)cc1Cl	none
CN(C(=O)Oc1cccc2cccnc12)c1ccccc1	none
CN1C(=O)C(Cc2ccsc2)C(=O)N(C)C1=O	Tau ThT inhib 25.1µM, ALDH1A1 block 12.6µM, Tau FP inhib 31.6µM
O=C(O)[C@H]1[O][Sb][O][C@@H](C(=O)O)C1O (some centres not stated)	none (no result: Tau fluor counter, Tau ThT inhib, KDM4E inh, Tau FP inhib)
COc1ccccc1/C=C1/C(=N/O)C2CCN1CC2	ALDH1A1 block 15.8µM
O=c1[nH]c(=O)n(-c2ccc(Cl)cc2)c(O)c1C=Nc1ccc(S(=O)(=O)Nc2nccs2)cc1	HPGD inh 22.4µM, KDM4E inh inconclusive, ALDH1A1 block inconclusive
Fc1ccc(CNCCc2ccccc2)cc1	KDM4E inh 31.6µM, ALDH1A1 block inconclusive (no result: HPGD inh)
Cc1cccc(-n2c(-c3ccc([N+](=O)[O-])cc3)nc3ccccc3c2=O)c1	ALDH1A1 block inconclusive
Cc1noc(NS(=O)(=O)c2ccc(NC(=O)CCCOc3ccc(Cl)cc3Cl)cc2)c1C	Tau ThT inhib inconclusive, HPGD inh 25.1µM
N[C@@H](CSC1c2ccccc2-c2ccccc21)C(=O)O	none (no result: Tau fluor counter, Tau ThT inhib, KDM4E inh, Tau FP inhib)
CC/C=C\C[C@@H](/C=C/C=C\C/C=C\C/C=C\CCCC(=O)O)OO	none
CCCCOC(=O)CCN1C(=O)/C(=C2\SC(=S)N(CCC(=O)OCCCC)C2=O)SC1=S	ALDH1A1 block 14.1µM
COc1cc2[nH]c(=O)n(Cc3ccc(C(=O)N4CCN(c5ccc(Cl)cc5)CC4)cc3)c(=O)c2cc1OC	Tau fluor counter inconclusive, Tau FP inhib inconclusive (no result: HPGD inh, KDM4E inh, ALDH1A1 block)
Cc1cnn(-c2cc(Oc3ccccc3)ncn2)c1	ALDH1A1 block 22.4µM (no result: HPGD inh)
O=c1c2ccccc2nc(-c2ccco2)n1-c1ccncc1	ALDH1A1 block 28.2µM
ClCC(Cl)Cl	none (no result: Tau fluor counter, Tau ThT inhib, KDM4E inh, Tau FP inhib)
Nn1c(COc2ccc(Cl)cc2)n[nH]c1=S	KDM4E inh inconclusive, ALDH1A1 block 25.1µM (no result: HPGD inh)
Oc1cccc2cccnc12	KDM4E inh 11.2µM
Cc1nonc1-c1nc(-c2nonc2N)n[nH]1	HPGD inh 14.1µM
CCOC(=O)C1=C(N)Oc2ccccc2C12C(=O)N(CC(=O)OC)C(CC(=O)OC)=C2C(=O)OC (configuration not stated)	Tau ThT inhib inconclusive, ALDH1A1 block 1.26µM
c1ccc(N2CCC3(CCNCC3)CC2)cc1	none (no result: Tau fluor counter, Tau ThT inhib, KDM4E inh, Tau FP inhib)
COc1ccc(Cn2c(N)c(C(=O)NCc3ccco3)c3nc4ccccc4nc32)cc1OC	Tau fluor counter inconclusive, Tau ThT inhib 14.1µM, HPGD inh inconclusive, KDM4E inh inconclusive, ALDH1A1 block inconclusive, Tau FP inhib inconclusive
c1csc(-c2nnc(Cc3cccc4ccccc34)o2)c1	HPGD inh 17.8µM
COc1ccc2c(c1)CC1(CN2C)C(=O)NC(=O)N(c2ccc(C)cc2)C1=O (configuration not stated)	Tau ThT inhib inconclusive, KDM4E inh inconclusive, ALDH1A1 block inconclusive
Cc1cc2cc(CNC(=O)Nc3ccc(Cl)c(Cl)c3)ccc2n1C	Tau fluor counter inconclusive (no result: HPGD inh)
CC/C=C\C/C=C\C/C=C\C/C=C\C/C=C\CCCC(=O)NCCCC(=O)O	none
[CH3][Hg][Cl]	HPGD inh inconclusive, ALDH1A1 block 0.708µM (no result: Tau fluor counter, Tau ThT inhib, KDM4E inh, Tau FP inhib)
